Here are results for 17 compounds from the supplement of paper PMC6089552.

Among all 3,200 compounds or so, about 300 (9.4%) showed activity. Many of the other results were omitted from the sample, so actives are more common in it than they were. Unmarked numbers belong to inactive results.

The assay deals with A673/TR/shEF. The assay can be described thus: cell viability (LOESS-normalised, relative to median of negative controls) (log2 ratio); higher = more viable cells (less compound effect), active = hit call of the paper (over 3 MAD below the median). To be noted: treatment time: 72 h. In outline: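 Viability of A673/TR/shEF Ewing sarcoma cells was determined by CellTiter-Glo luminescence. The cells, at 1,500 per well in 384-well plates, were grown with or without doxycycline from 24 h before compound addition to switch on EWS-FLI1 shRNA knockdown, then exposed for three days to library compounds at two or more concentrations or to DMSO controls. Signals were LOESS-corrected plate by plate, normalised to the negative-control median and log2-transformed.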

Where [1] appears, read: 0.103 µM, library screen: screen3, EWS-FLI1 expression: high (no doxycycline).
[2] abbreviates: 0.103 µM, library screen: screen3, EWS-FLI1 expression: low (doxycycline-induced shRNA knockdown).
The mark [3] stands for this setting: 0.308 µM, library screen: screen3, EWS-FLI1 expression: high (no doxycycline).
Setting [4] is: 0.308 µM, library screen: screen3, EWS-FLI1 expression: low (doxycycline-induced shRNA knockdown).
The mark [5] stands for this setting: 0.926 µM, library screen: screen3, EWS-FLI1 expression: high (no doxycycline).
The mark [6] stands for this setting: 0.926 µM, library screen: screen3, EWS-FLI1 expression: low (doxycycline-induced shRNA knockdown).
Setting [7] is: 2.8 µM, library screen: screen3, EWS-FLI1 expression: high (no doxycycline).
The mark [8] stands for this setting: 2.8 µM, library screen: screen3, EWS-FLI1 expression: low (doxycycline-induced shRNA knockdown).
The mark [9] stands for this setting: 8.3 µM, library screen: screen3, EWS-FLI1 expression: high (no doxycycline).
Setting [10] is: 8.3 µM, library screen: screen3, EWS-FLI1 expression: low (doxycycline-induced shRNA knockdown).
[11] abbreviates: 25 µM, library screen: screen3, EWS-FLI1 expression: high (no doxycycline).
Setting [12] is: 25 µM, library screen: screen3, EWS-FLI1 expression: low (doxycycline-induced shRNA knockdown).
[13] abbreviates: 0.25 µM, library screen: screen2, EWS-FLI1 expression: high (no doxycycline).
Where [14] appears, read: 0.25 µM, library screen: screen2, EWS-FLI1 expression: low (doxycycline-induced shRNA knockdown).
Where [15] appears, read: 2.5 µM, library screen: screen2, EWS-FLI1 expression: high (no doxycycline).
[16] abbreviates: 2.5 µM, library screen: screen2, EWS-FLI1 expression: low (doxycycline-induced shRNA knockdown).
The mark [17] stands for this setting: 0.25 µM, library screen: screen1, EWS-FLI1 expression: high (no doxycycline).
[18] abbreviates: 0.25 µM, library screen: screen1, EWS-FLI1 expression: low (doxycycline-induced shRNA knockdown).
[19] abbreviates: 2.5 µM, library screen: screen1, EWS-FLI1 expression: high (no doxycycline).
Where [20] appears, read: 2.5 µM, library screen: screen1, EWS-FLI1 expression: low (doxycycline-induced shRNA knockdown).
Setting [21] is: 0.025 µM, library screen: screen1, EWS-FLI1 expression: high (no doxycycline).
The mark [22] stands for this setting: 0.025 µM, library screen: screen1, EWS-FLI1 expression: low (doxycycline-induced shRNA knockdown).
[23] abbreviates: 25 µM, library screen: screen1, EWS-FLI1 expression: high (no doxycycline).
[24] abbreviates: 25 µM, library screen: screen1, EWS-FLI1 expression: low (doxycycline-induced shRNA knockdown).

As to `COc1cc2ncnc(Nc3ccc(F)c(Cl)c3)c2cc1OCCCN1CCOCC1`, the “cell viability (log2)” value is 0.066 under setting [1]; 0.0855 under setting [2]; 0.103 under setting [3]; 0.0493 under setting [4]; 0.114 under setting [5]; 0.0535 under setting [6]. The “cell viability (log2)” value is, setting by setting: under setting [7], 0.136; under setting [8], 0.0991; under setting [9], 0.00987; under setting [10], 0.0751; under setting [11], -0.0152; under setting [12], 0.0721.

`CN(C)C/C=C/C(=O)Nc1cc2c(Nc3ccc(F)c(Cl)c3)ncnc2cc1O[C@H]1CCOC1`: the “cell viability (log2)” value by setting is: under setting [1], -0.033; under setting [2], 0.00738; under setting [3], -0.0507; under setting [4], -0.00854; under setting [5], 0.0161; under setting [6], -0.000186. In addition, the “cell viability (log2)” value is 0.00307 under setting [7]; -0.0241 under setting [8]; -0.0486 under setting [9]; -0.0662 under setting [10]; -1.35 (active) under setting [11]; -1 (active) under setting [12].

Take `C=CC(=O)Nc1cc2c(Nc3ccc(F)c(Cl)c3)ncnc2cc1OCCCN1CCOCC1`: the “cell viability (log2)” value is, setting by setting: under setting [1], 0.0394; under setting [2], 0.0254; under setting [3], -0.016; under setting [4], 0.0224; under setting [5], -0.0215; under setting [6], -0.0107. Also, the “cell viability (log2)” value is, setting by setting: under setting [7], -0.0981; under setting [8], -0.0776; under setting [9], -0.188 (active); under setting [10], -0.0307; under setting [11], -0.199 (active); under setting [12], -0.281 (active).

Consider `COc1cc2c(Nc3ccc(Br)cc3F)ncnc2cc1OCC1CCN(C)CC1`, for which the “cell viability (log2)” value was -0.0043 under setting [1]; 0.0398 under setting [2]; -0.0447 under setting [3]; 0.068 under setting [4]; 0.0443 under setting [5]; 0.0503 under setting [6]. The “cell viability (log2)” value is, setting by setting: under setting [7], -0.0379; under setting [8], 0.00456; under setting [9], -0.00527; under setting [10], -0.0123; under setting [11], -0.0986; under setting [12], -0.0825.

In the case of `CS(=O)(=O)CCNCc1ccc(-c2ccc3ncnc(Nc4ccc(OCc5cccc(F)c5)c(Cl)c4)c3c2)o1`, the “cell viability (log2)” value was 0.145 under setting [1]; 0.0528 under setting [2]; 0.146 under setting [3]; 0.112 under setting [4]; 0.139 under setting [5]; 0.114 under setting [6]. Further, the “cell viability (log2)” value under setting [7] is 0.0651; the “cell viability (log2)” value under setting [8] is 0.113; the “cell viability (log2)” value under setting [9] was 0.0899; the “cell viability (log2)” value under setting [10] is 0.0389; the “cell viability (log2)” value under setting [11] is 0.0387; the “cell viability (log2)” value under setting [12] was 0.0962.

Consider `COc1cc2c(N3CCN(C(=O)Nc4ccc(OC(C)C)cc4)CC3)ncnc2cc1OCCCN1CCCCC1`, for which the “cell viability (log2)” value was -0.0129 under setting [1]; -0.0538 under setting [2]; -0.0428 under setting [3]; -0.0392 under setting [4]; -0.0343 under setting [5]; -0.0604 under setting [6]. Moreover, the “cell viability (log2)” value under setting [7] is 0.0597; the “cell viability (log2)” value under setting [8] was 0.0175; the “cell viability (log2)” value under setting [9] was 0.0441; the “cell viability (log2)” value under setting [10] is 0.0441; the “cell viability (log2)” value under setting [11] was -0.0915; the “cell viability (log2)” value under setting [12] is 0.0601.

Consider `CCCCCCCCCCCCCCCC(=O)NCC(COP(=O)([O-])OCC[N+](C)(C)C)OCC` (stereo not drawn), for which the “cell viability (log2)” value is 0.198 under setting [13], 0.0364 under setting [14], 0.0761 under setting [15] and -0.0192 under setting [16].

Take `COc1ccc(C(=O)c2ccccc2)c(O)c1O`: the “cell viability (log2)” value was 0.123 under setting [17], 0.143 under setting [18], 0.244 under setting [19] and 0.216 under setting [20].

Take `COc1ccc2c(c1)c(CC(=O)Nc1ccc(NC(C)=O)cc1)c(C)n2C(=O)c1ccc(Cl)cc1`: the “cell viability (log2)” value is, setting by setting: under setting [13], -0.0274; under setting [14], 0.0874; under setting [15], 0.0757; under setting [16], 0.214.

On to `CCCN(CCC)CCc1cccc2c1CC(=O)N2`, for which the “cell viability (log2)” value is -0.0806 (active) under setting [13], -0.203 (active) under setting [14], -3.18 (active) under setting [15] and -2.79 (active) under setting [16].

For the compound `CCN1C(=O)/C(=C/c2c(N3CCN(C)CC3)nc3ccccn3c2=O)SC1=S`, the “cell viability (log2)” value by setting is: under setting [17], 0.0782; under setting [18], 0.0798; under setting [19], 0.126; under setting [20], 0.0777.

Take `COc1ccc(-c2nn(-c3ccccc3)cc2C=O)cc1[N+](=O)[O-]`: the “cell viability (log2)” value by setting is: under setting [17], 0.000395; under setting [18], 0.0393; under setting [19], 0.0878; under setting [20], 0.0816.

Consider `COc1ccccc1N(C(N)=O)c1nc(-c2cccnc2)nc2ccccc12`, for which the “cell viability (log2)” value under setting [13] was 0.155, the “cell viability (log2)” value under setting [14] is 0.0439, the “cell viability (log2)” value under setting [15] is 0.275 and the “cell viability (log2)” value under setting [16] is 0.0633.

Turning to `Cc1cc2ncc(-c3ccccc3)nc2cc1C`, the “cell viability (log2)” value is, setting by setting: under setting [21], 0.21; under setting [22], 0.0761; under setting [17], 0.265; under setting [18], 0.0996; under setting [19], -0.0894 (active); under setting [20], 0.141. In addition, the “cell viability (log2)” value by setting is: under setting [23], -0.147 (active); under setting [24], 0.0902.

For the compound `COc1cc2ncc(-c3ccccc3)nc2cc1OC`, the “cell viability (log2)” value is, setting by setting: under setting [21], 0.165; under setting [22], -0.00441; under setting [17], 0.202; under setting [18], 0.0199; under setting [13], 0.139; under setting [14], 0.0671. Moreover, the “cell viability (log2)” value runs as follows: under setting [19], -0.0715; under setting [20], 0.188; under setting [15], 0.212; under setting [16], 0.201; under setting [23], -0.157 (active); under setting [24], 0.175.

In the case of `C=C(c1ccccc1)c1cc(O)c(OC)cc1O`, the “cell viability (log2)” value was -0.0139 under setting [17], -0.00424 under setting [18], 0.0356 under setting [19] and 0.0603 under setting [20].

For the compound `O=C(Nc1ccccn1)c1cc(-c2ccccc2)nc2ccccc12`, the “cell viability (log2)” value by setting is: under setting [17], 0.083; under setting [18], -0.00975; under setting [19], 0.0888; under setting [20], -0.0311.
